Our source for the growth values is PubChem BioAssay (NCI).

Compounds without any hit were thinned out: in the full panel of roughly 83,000, 20% have a hit.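 How to read the values: 0–100, growth inhibition (40 = 60% inhibited); 0, no net growth; -100 to 0, cell death (-40 = 40% of starting cells died; -100 = all dead).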 Unmarked numbers belong to inactive results. The source made the active and inactive calls.

For this assay, the system named is HL-60(TB) leukemia. Kind of assay: NCI-60 one-dose screen, 48 h (100 = growth as untreated, 0 = no growth, -100 = all killed). The following applies: 10 µM unless noted. The procedure:
Growth inhibition of the HL-60(TB) human tumor cell line is measured as a screen for anti-cancer activity. Cells are grown in 96 well plates and exposed to the test compound for 48 hours. Compounds are tested at a single concentration, which is 10^-5 M for most compounds. The reported endpoint is percent growth (GI% or GIPRCNT), where numbers from 0 - 100% represent growth inhibition, and numbers from -100% - 0 represent cell death. For example, a value of 40 represents 60% growth inhibition. A value of 0 means no net growth occurred over the course of the experiment. A value of -40 indicates 40% of cells at the beginning of the experiment died by the end of the experiment. A value of -100 means all cells are dead at the end of the experiment.
NCI-60 Human Tumor Cell Lines Screen was performed using the standard one-dose NCI protocol, which is described in more detail at https://dtp.cancer.gov/discovery_development/nci-60/default.htm.
Compounds with GIPRCNT values below 10 were considered active. Activity score was based on GIPRCNT using the following formula: […]
Score is 0 for GIPRCNT values of 100 or above, 50 for GIPRCNT values of 0, and 100 for GIPRCNT values of -100.
As for `CS(=O)(=O)Nc1ccc(-c2ccc3c(c2)ncn3-c2ccc(NC(=O)Nc3ccc(Br)cc3)cc2)cc1`, the growth was -42% (active).

As to `C#CCOc1ccc(/C=N/Nc2nc(-c3ccc(F)cc3)cs2)cc1OC`, the growth was 25.2%.

As for `O=S(=O)(Nc1cccc(-n2cnc3cc(-c4ccc(O)cc4)ccc32)c1)C1CC1`, the growth was -19.9% (active).

Consider `COc1ccc(-c2nc3ccc(-c4nnc(SCC(=O)Nc5ccc(/C(C)=N\O)cc5)o4)cc3[nH]2)cc1`, for which the growth was 77.6%.

In the case of `COc1cc2cc(C(=O)N3C[C@@H](CCl)c4c3cc(OC(=O)N3CCN(C)[C@@H]5CSSC[C@H]53)c3ccccc43)[nH]c2c(OC)c1OC`, the growth is -43.4% (active).

On to `Cc1cc(C)nc(/N=C(\N)Nc2ccc(S(=O)(=O)Nc3nc(C)cc(C)n3)cc2)n1`, for which the growth was 94.7%.

On to `Nc1cc(-c2c[nH]c3ccc(F)cc23)nc2cc(-c3c[nH]c4ccccc34)nn12`, for which the growth was -0.0986% (active).

As for `O=C(C1=CNC(=S)NC1c1ccc(O)cc1)c1cc2ccccc2oc1=O` (stereo not given), the growth is 79.5%.

For `O=c1c2ccccc2nc(-c2ccccc2)n1/N=C/c1ccc2ccccc2c1`, the growth is 35.7%.

On to `OCCn1cc(-c2nc3ccc4[nH]ncc4c3c3c2CCCC3)cn1`, for which the growth is 45.2%.

For the compound `Nc1cccnc1/C=N/NC(=S)NCCNC(=O)c1ccc(-n2nc(-c3ccccc3O)nc2-c2ccccc2O)cc1`, the growth is -8.62% (active).

For `COc1cccc(/C=N/NC(=O)c2ccc3nc(-c4ccc(Cl)cc4)[nH]c3c2)c1O`, the growth was -43.4% (active).

In the case of `Cc1ccc(-c2cc(-c3cc4ccccc4nc3Cl)[nH]c(=O)n2)cc1`, the growth was -32.7% (active).

For the compound `COC(=O)c1c(C(=O)OC)c2c3ccccc3c3ccccc3n2c1C(=O)C(F)(F)F`, the growth was 107%.

`Cc1noc2c(Cc3ccc([N+](=O)[O-])cc3)nn(CC(=O)N/N=C/c3ccc(Cl)cc3)c(=O)c12`: the growth is 87.5%.

With `COc1ccc2[nH]cc(-c3nc(N)nnc3-c3cn(C)c4ncccc34)c2c1`, the growth was 15.1%.

As to `O=C(CSc1nnc(-c2c[nH]c3ccccc23)n1-c1ccccc1)c1ccccc1`, the growth was 87.2%.

`CCCCNC(=S)Nc1ccc(OCc2nc3ccc(Cl)cc3[nH]2)cc1`: the growth was 13%.

As to `CCOc1ccc(/C=N/NC(=O)Cn2nc(Cc3ccccc3)c3onc(C)c3c2=O)cc1`, the growth was 89.7%.

For the compound `Cc1nn(-c2ccccc2)c2ncn(CC(=O)N/N=C/c3ccccc3O)c(=O)c12`, the growth was 6.2% (active).

On to `N#Cc1c(-c2ccc(F)cc2)nc(SCc2ccc(F)cc2)nc1N1CCOCC1`, for which the growth is 85%.

Consider `O=C(N/N=C/c1ccc(B(O)O)o1)c1[nH]c2ccc(Br)cc2c1-c1ccccc1`, for which the growth was -29.3% (active).

For the compound `CCOC(=O)/C(F)=C/C1CC1C(c1ccccc1)c1ccccc1` (stereo not given), the growth was -7.32% (active).

With `COc1cc(NC(=O)CSc2nnc(-c3ccc4nc(-c5ccc(Cl)cc5)[nH]c4c3)o2)cc(OC)c1OC`, the growth is 56.6%.

For `N#Cc1ccc(-c2nn(-c3ccc(C(=O)O)cc3)cc2CNc2cccc(Br)c2)cc1`, the growth is 47%.

In the case of `NS(=O)(=O)c1ccc(-n2cc(-c3cccc(NC(=O)c4cc(C(F)(F)F)cc(C(F)(F)F)c4)c3)nn2)cc1`, the growth was 63.4%.

On to `COC(=O)c1cc(C(=O)C(C)(C)C)n2c3ccccc3c3ccccc3c12`, for which the growth was 90.4%.

Regarding `O=C(/C=C/Nc1ccc(Cl)cc1)c1ccc2c(c1)Nc1ccccc1S2`, the growth was 92.7%.

Regarding `CNCc1cccc2c1OCCCCCC[C@@](C)(O)CC1(CC1)S(=O)(=O)c1ccc(cc1)-c1cnc(N)c(n1)C(=O)N2`, the growth is -61.1% (active).

`CSc1ccc(NC(=O)c2ccc3nn(/C(C#N)=C/c4ccccn4)nc3c2)cc1`: the growth is -18.9% (active).

For the compound `O=C(NO)c1ccc(CNC(=O)[C@H]2Cc3c([nH]c4ccccc34)[C@H](c3ccc(Cl)cc3)N2)cc1`, the growth was 4.62% (active).

As to `CC(=O)Oc1ccccc1C(=O)[Se]CC(=O)Nc1cccc(C(F)(F)F)c1`, the growth was -14.9% (active).

Take `COc1cc(NC(=O)c2cc(-c3ccc(F)cc3F)ccc2O)cc(OC)c1OC`: the growth was 15.8%.

Take `COc1ccc(N=Nc2c(N)nn3c(N)c(C#N)c(-c4ccc(C)cc4)nc23)cc1`: the growth is 52.1%.

With `COc1ccc([C@H]2C(C(=O)c3ccc(Cl)cc3)C3(N[C@@H]2c2ccccc2)C(=O)Nc2ccc(Cl)cc23)cc1` (stereo not given in full), the growth was 11.5%.

For the compound `Cn1cc(-c2cc(N)n3nc(-c4c[nH]c5ccccc45)cc3n2)c2cccnc21`, the growth was -70.9% (active).

As to `Oc1ccc(Cl)c(Nc2ncnc3c2cnn3CC(Cl)c2ccc(Br)cc2)c1` (stereo not given), the growth is 80.5%.

On to `CO[C@@H]1CSSC1Cn1nc(-c2ccc(Oc3ccccc3)cc2)c2c(N)ncnc21` (stereo not given in full), for which the growth is 13.3%.

Consider `COc1ccc2c(c1)c(-c1cc(N)n3nc(-c4cn(C)c5ccccc45)cc3n1)cn2C`, for which the growth is -33.1% (active).

With `CCN1C(=O)/C(=N\N=C(/C)c2ccc3c(c2)Nc2ccccc2S3)c2cc(Cl)ccc21`, the growth is 75.2%.
